# High-throughput results from PubChem BioAssay.
# Compounds with a hit are over-represented: about 18% of the library has one in this group of screens.
# TDP1 cell CPT – growth inhibition of DT40 Tdp1-/-;hTDP1 cells with camptothecin (screen for TDP1 inhibitors); chicken DT40 Tdp1-/-;hTDP1 cells + 20 nM CPT, ATP luminescence, 48 h; Potency, µM (top dose mostly 46.2 µM), inactives show top-dose activity change, negative = growth inhibition, most hits filed as inhibitors; 12% of 420,000 active; AID 686979; further: potency means the concentration at half of the fitted maximal effect; nearly all actives have a fitted effect of over 55% in size
#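 Chicken DT40 Tdp1-/- cells stably complemented with human TDP1 were seeded at 400 cells/well in medium containing 20 nM camptothecin, exposed to pin-transferred compounds, and grown at 37 °C for at least 48 hr. Viability was read as ATP luminescence.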
# LDHA block – blocks human lactate dehydrogenase A; P00338; purified LDHA, NADH/diaphorase-resazurin fluorescence; hits give low values; activity change, % (values are at about 110 or 230 µM); 0.15% of 480,000 active; AID 1347041; in the data active means activity change below about -30%; inconclusive means mostly about -25% to -30%;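 further: plate controls were DMSO wells for no effect and wells without enzyme for full effect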
#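 Enzyme activity of human lactate dehydrogenase 5 (2 nM; 0.06 mM NADH, 0.2 mM pyruvate, 5 min, RT) is measured via a resazurin/diaphorase fluorescence readout of residual NADH.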
# DT40 TDP1 no CPT – qHTS for Inhibitors of human tyrosyl-DNA phosphodiesterase 1 (TDP1): qHTS in cells in absence of CPT; 15% of 420,000 active; Potency, µM (highest dose often 46.2 µM), for the others: at the top dose activity change, negative = growth inhibition, most hits filed as inhibitors; DT40 Tdp1-/- hTDP1 cells, no CPT, ATP luminescence, 48 h; further: potency means the concentration at half of the fitted maximal effect; nearly all actives have a fitted effect of over 55% in size
#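 Chicken DT40 Tdp1-/- cells complemented with human TDP1, screened without camptothecin (DMSO vehicle only), 400 cells/well. Compounds pin-transferred, cells incubated at 37 °C for at least 48 hr. Growth read as ATP-dependent luminescence (CellTiter-Glo, 30 min at RT).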
# VP16 counter – Gal4-VP16 reporter inhibition counter-screen | AID 2546 | Drosophila S2 Gal4-VP16 UAS-luciferase, luminescence, 20 h | 3.5% of 310,000 active | Potency, µM (top dose mostly 53.6 µM), without a hit: at the top dose activity, negative = inhibition, usual class: inhibitors;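 further: Gal4-VP16 expression switched on by copper sulfate through the metallothionein promoter; potency means the concentration at half of the fitted maximal effect; nearly all actives have a fitted effect of over 50% in size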
# IL1B secr inh – inhibitors of inflammasome signaling (IL-1 beta secretion); THP-1 LPS/ATP IL-1B secretion, AlphaLISA, 16 h; hits give low values; activity change, % at 57.5 µM; 4.7% of 360,000 active; AID 743279; in the data active means activity change below about -50%; inconclusive means mostly about -30% to -49%
#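 Secreted IL-1B measured by AlphaLISA bead assay after 16 h compound exposure of THP-1 cells; compounds (final up to 57.5 uM) added 1 h before LPS (250 ng/mL) and ATP (1.25 mM) stimulation; lower signal means less secretion.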
# RORgamma inh – ROR gamma (mouse) transcription inhibition. Drosophila S2 Gal4-RORgamma UAS-luciferase reporter, 20 h. Potency, µM (top dose mostly 53.6 µM), inactives show at the highest dose activity change, negative = inhibition, usual class: inhibitors. 5.4% of 310,000 active; further: potency means the concentration at half of the fitted maximal effect; nearly all actives have a fitted effect of over 60% in size
# Target sequence (P51450 whole entry, looked up, the tested form may be a part): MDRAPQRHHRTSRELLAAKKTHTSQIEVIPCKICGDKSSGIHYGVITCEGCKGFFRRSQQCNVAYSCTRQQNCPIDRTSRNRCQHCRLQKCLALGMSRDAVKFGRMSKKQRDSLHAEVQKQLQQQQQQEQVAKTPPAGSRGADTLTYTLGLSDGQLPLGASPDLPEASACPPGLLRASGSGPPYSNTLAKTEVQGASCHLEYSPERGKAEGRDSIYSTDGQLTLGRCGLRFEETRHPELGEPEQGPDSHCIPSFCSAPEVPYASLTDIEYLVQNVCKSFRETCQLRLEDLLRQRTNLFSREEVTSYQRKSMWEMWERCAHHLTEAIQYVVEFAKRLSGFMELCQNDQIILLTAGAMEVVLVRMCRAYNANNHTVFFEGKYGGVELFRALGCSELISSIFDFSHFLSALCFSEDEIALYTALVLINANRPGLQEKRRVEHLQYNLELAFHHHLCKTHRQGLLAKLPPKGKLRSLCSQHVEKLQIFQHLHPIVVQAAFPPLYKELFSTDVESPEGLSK
#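 Luminescence from a UAS-regulated Photinus luciferase reporter in stably transfected Drosophila Schneider cells is measured; decreased signal marks ROR gamma inhibition. Fusion expression is induced by 700 uM copper sulfate for 20 hr.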
# The depositor's hits bear a star; u = inconclusive; x = not tested or not shown; ! = a repeat was not active; [ ] = remark or other dose. Unless noted, the call rests on the fitted dose curve; in most records, active means well fitted curve in the direction sought with a large enough effect; inconclusive means small, poorly fitted or top-dose-only effect, or another doubt; inactive means no such curve, though single readings can be large; an effect the other way counts as inactive or inconclusive. Unless noted, on the % scale 0 is the no-effect control and ±100 the full control effect.
SMILES,TDP1 cell CPT,LDHA block,DT40 TDP1 no CPT,VP16 counter,IL1B secr inh,RORgamma inh
O=C(Nc1ccc(N2CCCC2)cc1)c1ccccc1F,10.3µM*,8.2,u,-8.4%,6.6,10.9%
CCn1c(CNc2ccc(Cl)cc2)nnc1SCc1ccc(Cl)cc1,u,0.5,18.4µM*,-3.3%,-1.7,43.2%
O=C1/C(=C/c2cccnc2)CCc2c1[nH]c1ccccc21,18.4µM*,-0.9,u,-6.1%,-103.2*,12.2%
CCOc1ccc(S(=O)(=O)Nc2cccc(-c3ccc(OCC)nn3)c2)cc1,11.6µM*,1.8,16.4µM*,x,x,x
O=C(COc1ccccc1)NCCc1csc(-c2ccc(F)cc2)n1,14.6µM*,-4.1,u,x,x,x
CCOc1ccccc1NC(=O)c1ccc(C(=O)Nc2ccccc2OCC)nc1,u,-0.6,-9.6%,u,20.4,-11.6%
COCCNC(=S)N(CCc1c(C)[nH]c2ccc(Cl)cc12)Cc1cccnc1,u,2.5,20.6µM*,6.9%,u,-10.5%
COc1ccc(OC)c(/C=C/C(=O)NC(C)(C)C)c1,x,20.3,x,x,x,x
CNC(=O)C(=O)Nc1ccc2c(c1)N(S(=O)(=O)c1cccs1)CCC2,u,1.7,u,x,0.3,x
Cc1ccc(C2C(c3ccccc3)=C(O)C(=O)N2Cc2ccccc2)cc1 (stereo unspecified),x,5.7,x,x,x,x
C=CCNC(=S)Nc1ccc(N(C)C)cc1,u,21.8,u,u,14.4,11.2µM*
CN(C)C(=O)CN1CCN(c2nc3nonc3nc2N2CCCCC2)CC1,-15.1%,-2.3,u,15.7%,-17.0,-20.1%
COc1ccc(C(N)=O)c(OCc2coc(-c3ccccc3)n2)c1,x,-4.6,x,x,x,x
COc1cc(OC)c(C(=O)OCCCOC(=O)c2cc(OC)c(OC)cc2OC)cc1OC,-12.3%,1.8,u,10µM*,-3.5,7.94µM*
C/C(=N\Nc1nc(-c2ccccc2)cs1)c1cccs1,u,0.3,u,1.0%,-25.5,-8.5%
COCCN1C(=S)N[C@@H](c2cccc(F)c2)C(C(=O)OC)=C1C,x,x,x,11.2µM*!,x,3.55µM*!
Cc1ccc(N2CN(CCCN3CCOCC3)Cn3c2nc(C)c(C)c3=O)cc1,x,-4.8,x,x,x,x
COC(=O)C1=CN(c2ccc(OC)cc2)C=C(C(=O)OC)C1c1ccc(C)c([N+](=O)[O-])c1,u,-7.4,20.6µM*,-0.3%,-6.3,24.3%
COc1cc(=O)[nH]c(SC(C)C(=O)Nc2nc3c(s2)CCCC3)n1 (stereo unspecified),-18.9%,8.3,-14.5%,4.0%,34.3,-7.8%
COc1ccc(N2CCN(C(=O)c3ccc(N(C)S(=O)(=O)c4ccc(OC)cc4)cc3)CC2)cc1,u,-3.4,16.4µM*,-20.3%,u,32.6%
C/C(Cl)=C/Cn1c(=O)c2c(nc(Br)n2Cc2ccccc2)n(C)c1=O,u,-5.5,20.6µM*,19.9%,-10.1,35.5%
Cc1ccc(S(=O)(=O)N(CC(=O)NCc2ccncc2)C2CCCCC2)cc1,11.6µM*,-0.5,9.2µM*,-5.7%,8.1,-28.6%
CCc1nc2ccc(C(=O)Nc3ccc4c(c3)OCC(=O)N4)cn2c1N(C)C(=O)Cc1ccccc1,-14.7%,-1.2,-25.1%,x,-21.6,x
CC(=O)c1c(C)[nH]c(C(=O)C(C)OC(=O)c2ccc(Cl)cc2F)c1C (stereo unspecified),x,11.4,x,x,x,x
CC(C)NC(=O)Nc1ccc2c(c1)N(C)C(=O)c1ccccc1S2,u,-0.7,-28.6%,x,x,x
SMILES,TDP1 cell CPT,LDHA block,DT40 TDP1 no CPT,VP16 counter,IL1B secr inh,RORgamma inh
O=C(O)C1CC=CC2CCN(C3CC3)C(=O)C21 (stereo unspecified),x,x,x,-12.5%,x,21.0%
N#Cc1ccccc1NC(=O)C1SC(=Nc2ccccc2)C(C(=O)Nc2ccc(Cl)cc2)=C1N (stereo unspecified),16.4µM*,-10.3,20.6µM*,-7.2%,-83.9*,-1.1%
COc1ccc(-c2cc(C(=O)N3CCN(c4ccccc4O)CC3)c3ccccc3n2)cc1OC,u,5.8,18.4µM*,2.8%,u,u
COc1ccccc1NC(=O)c1ccc2c(c1)NC(=O)CS2,x,5.1,x,x,x,x
COC(=O)c1ccccc1NC(=O)Nc1ccc(C(=O)N2CCCC2)cc1,-3.4%,-3.2,-19.3%,-1.5%,11.8,19.3%
COc1cc(C(=O)N(C)Cc2ccccc2)ccc1OCc1ccccc1,x,14.4,x,x,x,x
S=c1[nH]ncn1/N=C/c1ccc(Br)cc1,u,-8.7,-28.5%,3.98µM*,-20.9,2.24µM*
Cc1nc2ccn(Cc3cccs3)c(=O)c2cc1C(=O)N1CCN(c2ccc(F)cc2)CC1,u,3.3,u,x,x,x
Cc1ccc(NC(=O)CCn2cnc3c2c(=O)n(C)c(=O)n3C)c(C)c1,x,1.6,x,x,x,x
O=C(c1ccco1)N1CCN(CC(O)COc2ccc3oc4ccccc4c3c2)CC1 (stereo unspecified),18.4µM*,1.9,u,-10.9%,-23.8,u
Cc1sc2ncnc(NCC(O)c3ccccc3)c2c1C (stereo unspecified),7.31µM*,2.1,4.61µM*,15.8µM*,-26.4,u
CC(C)c1nnc2sc(/C=C/c3ccc4c(c3)OCO4)nn12,x,-7.7,x,x,x,x
Cn1ccc2c(N(Cc3ccccc3)Cc3ccccc3)cc3c(c21)C1CCC3C1 (stereo unspecified),18.4µM*,10.0,18.4µM*,x,12.3,x
COC(=O)c1cc(Cl)c(NC(=O)/C=C/c2ccc(OC)c(OC)c2)cc1OC,u,-7.3,23.1µM*,3.1%[0.365 µM],-2.7,3.1%
N#CC1(c2ccccc2)CCC(NCCc2ccccc2)CC1 (stereo unspecified),u,-15.9,18.4µM*,1.3%,u,-15.9%
CCSc1ccc([C@@H]2[C@@H]3C(=O)N(CC)C(=O)[C@@H]3[C@]3(C(=O)OC)CCCCN23)cc1OC,-11.3%,0.5,u,x,-17.2,x
CN1C(=O)c2ccccc2Sc2ccc(NC(=O)NCc3cccc(Cl)c3)cc21,23.1µM*,6.5,23.1µM*,x,x,x
C/C(=N\NC(=O)CNC(=O)C(c1ccccc1)c1ccccc1)c1ccc(C(C)(C)C)cc1,16.4µM*,-1.3,16.4µM*,u,7.4,-10.0%
